# PubChem BioAssay AID2315 (National Center for Advancing Translational Sciences (NCATS), 2010)
# Several values for one entry are separate records, joined by “and”; a condition that tells them apart may be missing. Identical values can stand only once. Screen size: about 290,000 compounds; about 27,000 (9.3%) were called active. Cut-off read from the data, not from the text of the source: active = inhibition mostly above about 28% (no sharp cut-off); inactive = mostly below about 43%. The entries come from a sample that favours actives as a whole.
# Assay: A qHTS for Small Molecule Inhibitors of Shiga Toxin; note: 0% is about no effect
# Conditions: Vero cells, Shiga toxin protein synthesis inhibition reporter; at 38.7 µM, hits give high values
row,Structure (SMILES),inhibition
1,Cc1csc(NC(=O)CN2CCCCCC2)n1,-8.35% (inactive)
2,COc1ccc(C2C3=C(OC(C)=O)c4ccccc4C3=Nc3c2c(=O)n(C)c(=O)n3C)cc1 (stereo not given),-4.21% (inactive) and -6.55% (inactive)
3,Fc1ccc(COc2cccc(-c3n[nH]c(=S)o3)c2)cc1,2.21% (inactive)
4,Oc1ccc(N=Cc2c(O)ccc3ccccc23)cc1,18.7% (inactive)
5,O=C(CCc1ccccc1)Nc1cccc(-c2nnc(-c3ccco3)o2)c1,19.4% (inactive)
6,NS(=O)(=O)c1ccc(NC(=S)N2CCCC2)cc1,-27.4% (inactive)
7,Cc1ccc(C)c(N2CCN(C(=O)CCCCCn3c(=S)[nH]c4ccc(N5CCOCC5)cc4c3=O)CC2)c1,1.81% (inactive)
8,CC1CCN(CCC(=O)Nc2ccccc2)CC1,-4.96% (inactive)
9,Cc1cccc(C)c1OCC(=O)NC(Cc1c[nH]c2ccccc12)C(=O)O (stereo not given),-4.32% (inactive)
10,O=c1c(Cl)c(NC2CC2)cnn1-c1ccccc1,107% (inactive)
11,CCC(C(=O)NC1CCCCC1)N(C(=O)c1snc(C(N)=O)c1N)c1ccc(OC)cc1OC (stereo not given),16.5% (inactive)
12,Cc1ccc(SCCC(=O)Nc2cc(C)on2)cc1,-4.4% (inactive)
13,COc1ccccc1C1=Nc2cccc3cccc(c23)N1,-3.03% (inactive)
14,CCCCc1nc2cc(C(=O)NCCc3cnn(C)c3)ccc2o1,36.3% (active)
15,O=C(Nc1ccccc1-c1ccccc1)c1cccs1,-12.5% (inactive)
16,CN1CCN(c2ccc([N+](=O)[O-])c(Sc3nc4ccccc4[nH]3)c2)CC1,-2.62% (inactive)
17,O=S(=O)(Nc1ccccc1Br)c1cccs1,6.38% (inactive)
18,CCOCCCNc1c(CC)c(C)c(C#N)c2nc3ccccc3n12,-5.72% (inactive)
19,Cc1ccc(S(=O)(=O)N2CCN(C(=O)CSc3cc(C)ccc3C)CC2)c(C)c1,-13% (inactive)
20,N[C@@H](Cc1ccccc1)C(=O)N1CCC(C(=O)NCC(=O)Nc2ccc(F)cc2)CC1,9.91% (inactive)
21,O=C(NCCCn1ccnc1)c1cc(Br)c(Br)s1,-8.29% (inactive)
22,NS(=O)(=O)c1ccc(N=Nc2c(O)[nH]c3ccc(Br)cc23)cc1,58.5% (inactive)
23,O=C(Nc1cccc([N+](=O)[O-])c1)Nn1cnnc1,-6.68% (inactive)
24,COc1ccc(C(=O)NCC(=O)N/N=C/c2cccnc2)cc1,-9.22% (inactive)

row,Structure (SMILES),inhibition
1,O=C(Nc1cccc(OC(=O)N2CCCCC2)c1)N1CCOCC1,-5.26% (inactive)
2,CC(=O)Nc1ccc(S(=O)(=O)N(C)c2nc3ccccc3nc2Cl)cc1,21.4% (inactive)
3,O=c1c2c(nc3cc(-c4cccc(Cl)c4)[nH]n13)CCCC2,59.1% (active)
4,Cc1ccc(-c2csc(N(Cc3ccco3)C(=O)c3cccs3)n2)cc1,18.8% (inactive)
5,CCc1nonc1NC(=O)c1oc2ccc(Cl)cc2c1C,1.67% (inactive)
6,O=C(CSc1n[nH]c(-c2cccnc2)n1)Nc1ccc(Cl)cc1,-4.36% (inactive)
7,Cc1cccc(NC(=O)c2nc(S(=O)(=O)Cc3ccccc3)ncc2Cl)c1,34.1% (active)
8,COc1ccc(C(=O)NCCNc2ccc([N+](=O)[O-])cn2)cc1,-3.6% (inactive)
9,O=C(N/N=C/c1ccc(O)cc1)/C(=C/c1ccc([N+](=O)[O-])cc1)NC(=O)c1ccccc1,3.28% (inactive)
10,O=C(CCCN1C(=O)/C(=C/c2cccs2)SC1=S)Nc1ccc(O)cc1,42.3% (inactive)
11,CCNS(=O)(=O)c1ccc(CCC(=O)N2CCN(c3cc(Cl)ccc3C)CC2)cc1,-3.72% (inactive)
12,C=Cn1cc[n+](CC(=O)c2ccc(OC)c(OC)c2)c1,-7.58% (inactive)
13,CN(C)Cc1c(C#N)c2ccccc2n1C,-25% (inactive)
14,O=S(=O)(c1ccc(F)cc1)N1CCN=C1SCc1cccc(F)c1,-6% (inactive)
15,CC(CO)NCC12CC3CC(CC(C3)C1)C2 (stereo not given),2.32% (inactive)
16,O=C1c2ccccc2C(=O)N1c1cccc2ccccc12,25.6% (inactive)
17,CC(CCc1ccc(O)cc1)NCc1ccc(Cl)cc1Cl (stereo not given),-4.82% (inactive)
18,COc1ccc(-c2cc(=O)oc3cc(OC(C)C(=O)NCC4CCC(C(=O)O)CC4)ccc23)cc1 (stereo not given),-4.72% (inactive)
19,CCn1nc(C)c(/C=N/NC(=O)Cc2ccc(Cl)cc2)c1C,81.2% (active)
20,Cc1cccc(N2CCN(C(=O)c3cccc(S(=O)(=O)N4CCc5ccccc5C4)c3)CC2C)c1 (stereo not given),-8.81% (inactive)
21,CN=C1C=C/C(=N/N=c2\ccn(O)cc2C)C=C1C,20.1% (active)
22,COc1ccc(-c2nnc3ccc(SCc4ccccc4)nn23)cc1,9.35% (inactive)
23,O=C(NC1CC1)c1ccc2c(c1)NC(=O)c1ccccc1S2,13.2% (inactive)
24,Cc1ccc(-n2ncc3c(Nc4cccc(C(=O)O)c4)ncnc32)cc1,76.6% (active)

row,Structure (SMILES),inhibition
1,O=C(Nc1ccc(OCC(=O)N2CCOCC2)cc1)c1cc(F)c(F)cc1Cl,24.7% (inactive)
2,OC(c1ccc(Cl)cc1)C(CN1CCOCC1)c1ccccc1 (stereo not given),2.21% (inactive)
3,CCc1nnc(NC(=O)c2sc3nc(C)cc(COC)c3c2N)s1,53.1% (inactive)
4,CCOCCOC(=O)C(C)Oc1ccc(Oc2ncc(C(F)(F)F)cc2Cl)cc1 (stereo not given),-6.29% (inactive)
5,COC(=O)c1ccc(NC(=O)c2ccccc2NS(=O)(=O)c2ccccc2)cc1,5.81% (inactive)
6,COc1ccc(NS(=O)(=O)c2ccc(N3CCN(CCO)CC3)c([N+](=O)[O-])c2)cc1,-10.2% (inactive)
7,COc1ccc(/C=N/NC(=O)c2cccc(C(F)(F)F)c2)cc1,17.5% (inactive)
8,Cc1cccc(CS(=O)(=O)c2ncc(Cl)c(C(=O)Nc3ccc(F)cc3)n2)c1,53.3% (active)
9,COc1ccc(OCC(=O)NCCS(=O)(=O)N2CCN(c3ccc(F)cc3)CC2)cc1,-4.29% (inactive)
10,Cc1c(NC(=O)Nc2ccccc2)cccc1[N+](=O)[O-],-38.1% (inactive)
11,O=C(N/C(=C\c1ccc(F)cc1)C(=O)N1CCCCCC1)c1ccccc1,-12.7% (inactive)
12,COc1ccc(CCNC(=O)C(=O)NCC2OCCN2S(=O)(=O)c2ccc(F)cc2)cc1OC (stereo not given),2.97% (inactive)
13,COc1cccc(NC(C)=[N+](C)CCNS(=O)(=O)c2ccc(Cl)cc2)c1,119% (active)
14,Cc1cccc(NC(=O)CCN2CC(C)CC(C)C2)c1 (stereo not given),-6.03% (inactive)
15,Cc1ccc(-c2csc(NC3OC(=O)c4ccccc43)n2)cc1 (stereo not given),30% (active)
16,Nc1nonc1-n1nnc(C(=O)N/N=C/c2ccc(Cl)cc2)c1-c1ccc2c(c1)OCO2,-3.05% (inactive)
17,O=[N+]([O-])c1ccc2oc(-c3cccc(O)c3)nc2c1,47.7% (active)
18,Cc1ccc(C(=O)NNC(=O)c2cccs2)cc1,86.5% (active)
19,Cc1ccc(Nc2ncnc3c2cnn3C)c(C)c1,2.4% (inactive)
20,Nc1nc(-c2ccccc2)cc(-c2ccccc2)n1,30.7% (active)
21,COc1ccc(N=C(C)c2sc3ccccc3c2O)cc1,122% (active)
22,COc1ccc(-c2noc(COc3ccc(Cl)c(C)c3)n2)cc1,25.5% (active)
23,Cc1ccc(CCNC(=O)c2ccc3nc4ccccc4c(=O)n3c2)cc1,5.74% (inactive)
24,Cc1[nH]c2c(C(=O)N3CCCC(CCC(=O)NCc4ccccc4F)C3)cccc2c1C (stereo not given),16.4% (inactive)

row,Structure (SMILES),inhibition
1,COc1cccc(CN2CCN(Cc3ccc4cccc(F)c4n3)CC2CCO)c1 (stereo not given),12.8% (inactive)
2,O=S(=O)(Nc1ccc(Oc2ncccn2)c(Cl)c1)c1ccc(F)cc1,-3.73% (inactive)
3,O=C1Nc2cc(C(=O)N3CCN(c4ccc(F)cc4)CC3)ccc2NC1CSCc1cccc(F)c1 (stereo not given),-13.8% (inactive)
4,O=C(C1=C(O)C(=O)N(CCOCCO)C1c1ccccn1)c1cccs1 (stereo not given),29.3% (active)
5,CC(=N\NC(=O)c1cc(Br)ccc1O)/C(=N/O)C(=O)Nc1ccccc1,27.5% (inactive)
6,CCc1ccc(OCC2c3cc(OC)c(OC)cc3CCN2C(C)=O)cc1 (stereo not given),-3.8% (inactive)
7,COc1ccc(OC)c(C(=O)c2ccc(C(=O)O)cc2)c1,29.1% (inactive)
8,Cc1ccc(CNC(=O)CCS(=O)(=O)c2ccc3c(c2)CC(C)N3C(=O)C2CC2)o1 (stereo not given),32.1% (inactive)
9,COc1cccc(C2Nc3cccc4cccc(c34)N2)c1,-2.47% (inactive)
10,CN(C)c1ccc(C(CNC(=O)c2ccc(F)cc2)c2c[nH]c3ccccc23)cc1 (stereo not given),5.91% (inactive)
11,COC(=O)C1(C)NC(c2ccc(C)cc2)C2C(=O)N(c3ccc(F)cc3)C(=O)C21 (stereo not given),-13.6% (inactive)
12,S=C(NCc1ccco1)Nc1ccc2c(c1)OCCO2,69.3% (active)
13,CC(=O)Nc1ccc(Nc2c3ccccc3nc3ccccc23)cc1,-31.9% (inactive)
14,CC(C)(C)n1nc2c(c1NC(=O)c1cc3ccccc3o1)CSC2,-8.8% (inactive)
15,COc1ccc(NC(=O)CSc2nc(SC)ns2)c(OC)c1,69.7% (active)
16,O=S(=O)(c1ccc(Br)cc1)N1CCC(c2nc3ccccc3[nH]2)CC1,20.1% (inactive)
17,COc1cccc(C(=O)Nc2nnc(S(=O)(=O)N3CCCCC3)s2)c1,6.87% (inactive)
18,Cc1c(Cl)cccc1NC(=O)NCc1ccc(C)n1C,-6.17% (inactive)
19,Cc1ccc(S(=O)(=O)N(C)c2nc3ccccc3n3c(C(C)C)nnc23)cc1,13.3% (inactive)
20,CCOCc1nnc(NC(=O)CCS(=O)(=O)Cc2ccccc2)s1,-3.13% (inactive)
21,COC(=O)c1ccc(NC(=O)CSc2nncn2-c2cccnc2)cc1,29.9% (inactive)
22,O=C(c1cccs1)C1C(c2ccc(Br)cc2)NC(=S)NC1(O)C(F)(F)F (stereo not given),69.1% (active)
23,CCN(CC)CCNC(=O)Cn1cnc2sc(C)c(S(=O)(=O)N3CCOCC3)c2c1=O,-2.57% (inactive)
